Assay [1] can be described thus: ATG_CRE_CIS: Attagene CIS-FACTORIAL HepG2 Assay for human cAMP Responsive Element (CRE) binding protein 3 (AID 2282926). The note with it: HepG2 CRE cis-reporter, Attagene multiplexed mRNA; actives raise or lower the signal. The gist of the method: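 Endogenous transcription factor activity read via CRE-regulated reporter transcripts in transfected HepG2 cells. After 24 h exposure, RNA was reverse-transcribed, amplified, fluorescently labelled and sized by capillary electrophoresis; gain or loss fitted against DMSO.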

For assay [2], the target named is CCAAT/enhancer-binding protein beta (Homo sapiens) (UniProt P17676). Kind of assay: ATG_C_EBP_CIS: Attagene CIS-FACTORIAL HepG2 Assay for human CCAAT/Enhancer Binding Protein (C/EBP) beta (AID 2282927). The note with it: HepG2 Attagene cis-factorial transcription factor reporter; actives raise or lower the signal. The gist of the method: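 HepG2, transient MRTU transfection, 24 h treatment. RT-PCR plus CE fluorescence; DMSO negative control, bidirectional fit.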
Sequence of CCAAT/enhancer-binding protein beta (Homo sapiens) (P17676 whole entry, looked up): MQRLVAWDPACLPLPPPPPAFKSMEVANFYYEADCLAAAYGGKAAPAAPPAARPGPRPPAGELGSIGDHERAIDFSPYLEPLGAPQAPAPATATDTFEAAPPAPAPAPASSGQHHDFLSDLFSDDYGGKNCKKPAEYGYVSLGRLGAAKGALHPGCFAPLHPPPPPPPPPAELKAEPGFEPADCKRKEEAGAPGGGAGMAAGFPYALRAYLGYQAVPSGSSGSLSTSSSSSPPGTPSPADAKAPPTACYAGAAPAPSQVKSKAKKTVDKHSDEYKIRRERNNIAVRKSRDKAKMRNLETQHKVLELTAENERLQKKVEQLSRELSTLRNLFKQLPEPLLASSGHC

Assay [3] is described as follows: ATG_CMV_CIS: Attagene CIS-FACTORIAL HepG2 Assay for human CMV (Internal Marker) (AID 2282928).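 Also: endpoint acts as a background internal control marker rather than a target.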 The note with it: HepG2 CMV promoter reporter, transcription factor profiling; actives raise or lower the signal. The gist of the method: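 Reporter transcripts from transfected HepG2 cells are isolated after 24 h of chemical dosing, reverse-transcribed and amplified. Fragments labeled with 6-FAM are cut with HpaI and quantified by capillary electrophoresis; DMSO defines baseline.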

The nature of assay [4]: ATG_DR4_LXR_CIS: Attagene CIS-FACTORIAL HepG2 Assay for human Liver X Receptor (LXR), DR4 submotif (AID 2282929). To be noted: HepG2 Attagene DR4 cis-reporter, mRNA transcription; actives raise or lower the signal. The method in brief:
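Transiently transfected HepG2 liver cells; cis-regulated reporters; 24 h dosing. RT-PCR plus CE read-out of reporter mRNA. DMSO baseline, bidirectional curve fitting.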

For assay [5], the target named is Aryl hydrocarbon receptor (Homo sapiens) (UniProt P35869). Kind of assay: ATG_Ahr_CIS: Attagene CIS-FACTORIAL HepG2 Assay for human Aryl Hydrocarbon Receptor (Ahr) (AID 2282930). To be noted: HepG2 AhR cis-factorial reporter transcription; actives raise or lower the signal. The gist of the method:
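Endogenous factor activity is tracked through cis-promoter reporter units transfected into HepG2 cells. Transcript levels at 24 h are read by fluorescent RT-PCR and capillary electrophoresis, with activity in either direction scored relative to DMSO.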

The nature of assay [6]: ATG_AP_1_CIS: Attagene CIS-FACTORIAL HepG2 Assay for human Activator Protein 1 (AP-1) (AID 2282931). The note with it: HepG2 Attagene cis-factorial AP-1 reporter mRNA; actives raise or lower the signal. The gist of the method:
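We transfected HepG2 cells transiently with a set of cis-regulated reporter transcription units, dosed them for 24 h, and quantified reporter mRNA via RT-PCR and capillary electrophoresis, scoring gain or loss of signal relative to DMSO.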

Assay [7] is described as follows: ATG_AP_2_CIS: Attagene CIS-FACTORIAL HepG2 Assay for human Activator Protein 2 (AP-2) (AID 2282932). The note with it: HepG2 AP-2 cis-reporter, Attagene transcription factor profiling; actives raise or lower the signal. The method in brief: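 Read-out: fluorescent reporter mRNA via RT-PCR and capillary electrophoresis, 24 h post-dose in transiently transfected HepG2. Endogenous factors drive cis-promoter reporters; gain or loss of signal fitted bidirectionally against DMSO.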

A short description of assay [8]: ATG_BRE_CIS: Attagene CIS-FACTORIAL HepG2 Assay for human Bone Morphogenetic Protein (BMP) Response Element (BRE) (AID 2282933). The note with it: HepG2 BMP response element reporter, Attagene transcription factor profiling; actives raise or lower the signal. The gist of the method: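 Transient MRTU transfection of human HepG2 liver cells; 24 h compound treatment; total RNA isolated, reverse-transcribed, PCR-amplified, 6-FAM labelled, HpaI-cut, capillary electrophoresis. DMSO = negative control/baseline, bidirectional fit.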

The target of assay [9] is Retinoic acid receptor alpha (Homo sapiens) (UniProt P10276). The assay can be described thus: ATG_DR5_RAR_CIS: Attagene CIS-FACTORIAL HepG2 Assay for human Retinoic Acid Receptor Alpha (RARE), DR5 submotif (AID 2282934). The note with it: HepG2 Attagene cis-factorial RARE DR5 reporter, mRNA; actives raise or lower the signal. The method in brief: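 After 24 h of chemical exposure, transiently transfected HepG2 cells were lysed for total RNA; the DR5-regulated reporter transcript was quantified via RT-PCR and capillary electrophoresis, with activity fitted bidirectionally against DMSO.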
Sequence of Retinoic acid receptor alpha (Homo sapiens) (P10276 whole entry, looked up): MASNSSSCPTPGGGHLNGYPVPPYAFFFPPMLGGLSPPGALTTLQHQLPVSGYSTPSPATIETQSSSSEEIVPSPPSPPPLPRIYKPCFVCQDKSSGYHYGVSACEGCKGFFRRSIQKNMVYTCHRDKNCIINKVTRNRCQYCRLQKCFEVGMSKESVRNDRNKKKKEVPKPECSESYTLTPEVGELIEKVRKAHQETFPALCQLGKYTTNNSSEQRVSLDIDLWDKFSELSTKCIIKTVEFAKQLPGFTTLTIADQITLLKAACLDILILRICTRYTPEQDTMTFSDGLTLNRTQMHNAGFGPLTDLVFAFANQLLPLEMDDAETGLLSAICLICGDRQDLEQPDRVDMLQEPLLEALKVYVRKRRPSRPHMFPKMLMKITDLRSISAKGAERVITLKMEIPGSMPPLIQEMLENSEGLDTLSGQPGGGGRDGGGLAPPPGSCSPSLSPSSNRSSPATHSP

Assay [10] has as its target Transcription factor E2F1 (Homo sapiens) (UniProt Q01094). Kind of assay: ATG_E2F_CIS: Attagene CIS-FACTORIAL HepG2 Assay for human E2F Transcription Factor 1 (AID 2282935). To be noted: HepG2 Attagene cis-reporter, E2F reporter RNA transcripts; actives raise or lower the signal. The method in brief:
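Transient MRTU transfection of HepG2; 24 h compound exposure; RNA → oligo(dT) RT → PCR → FAM label → HpaI cut → CE fluorescence. Gain/loss of signal fit against DMSO.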

Assay [11] is described as follows: ATG_E_Box_CIS: Attagene CIS-FACTORIAL HepG2 Assay for human Enhancer Box (E-box) (AID 2282936). The note with it: HepG2 E-box cis-reporter transcription, actives raise or lower the signal. The method in brief:
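Transiently transfected HepG2, endogenous TF-driven reporters, 24 h dosing. Readout: RT-PCR plus capillary electrophoresis of fluorescent reporter fragments. Gain or loss of signal fitted bidirectionally against DMSO baseline.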

The nature of assay [12]: ATG_M_61_CIS: Attagene CIS-FACTORIAL HepG2 Assay for M61 Transcription Factor (Internal Marker) (AID 2282937). The note with it: HepG2 Attagene CIS-FACTORIAL M61 internal marker reporter; actives raise or lower the signal. The gist of the method: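 Multiplexed reporter mRNA assay, HepG2 human hepatoma cells, 24 h treatment. Signal: FAM-labelled, HpaI-digested RT-PCR fragments by CE. Fit: bidirectional, baseline DMSO.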

A short description of assay [13]: ATG_EGR_CIS: Attagene CIS-FACTORIAL HepG2 Assay for human Early Growth Response 1 (EGR1) (AID 2282938). To be noted: HepG2 Attagene CIS-FACTORIAL EGR reporter mRNA; actives raise or lower the signal. The method in brief:
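Multiplexed cis-reporter system in human hepatoma HepG2 cells, transiently transfected. Cells are dosed for 24 h; reporter transcripts are amplified, fluorescently tagged and sized by capillary electrophoresis, with DMSO as negative control.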

Assay [14] is described as follows: ATG_M_19_CIS: Attagene CIS-FACTORIAL HepG2 Assay for M19 Transcription Factor (Internal Marker) (AID 2282939). To be noted: HepG2 Attagene CIS-FACTORIAL M19 internal marker reporter; actives raise or lower the signal. The method in brief:
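Transfect HepG2 with MRTU reporter library → dose chemical, 24 h → isolate total RNA, reverse-transcribe with oligo(dT) → PCR, 6-FAM label, HpaI cut (2 h, 37 C) → capillary electrophoresis. Bidirectional fit vs DMSO.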

The nature of assay [15]: ATG_Ets_CIS: Attagene CIS-FACTORIAL HepG2 Assay for human Erythroblast Transformation Specific (ETS) (AID 2282941). To be noted: HepG2 ETS cis-reporter transcription, actives raise or lower the signal. The method in brief:
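Bidirectional fit versus DMSO of reporter mRNA signal, detected by RT-PCR and capillary electrophoresis in HepG2 cells transiently transfected with cis-element reporters and dosed 24 h.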

For assay [16], the target named is Hepatocyte nuclear factor 3-beta (Homo sapiens) (UniProt Q9Y261). Kind of assay: ATG_FoxA2_CIS: Attagene CIS-FACTORIAL HepG2 Assay for human Forkhead box A2 (FOXA2) (AID 2282942). The note with it: HepG2 cis-reporter transcription factor activity, 24 h; actives raise or lower the signal. The method in brief:
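Multiplexed cis-element reporter assay in transiently transfected HepG2. Twenty-four hours post-dosing, RNA was reverse-transcribed, amplified, FAM-labelled, HpaI-digested and separated by CE. Activity gain or loss relative to DMSO.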

Assay [17] is described as follows: ATG_FoxO_CIS: Attagene CIS-FACTORIAL HepG2 Assay for human Forkhead box O (FoxO) (AID 2282943). The note with it: HepG2 Attagene cis-reporter, FoxO element, mRNA; actives raise or lower the signal. The method in brief: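 Transfected HepG2 reporter cells exposed to test chemical for 24 h; reporter RNA measured by reverse transcription, PCR and fluorescent capillary electrophoresis; curves fitted for increases and decreases against DMSO.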

The nature of assay [18]: ATG_GATA_CIS: Attagene CIS-FACTORIAL HepG2 Assay for human GATA Binding Protein (AID 2282944). To be noted: HepG2 GATA cis-element reporter, Attagene multiplex mRNA; actives raise or lower the signal. The gist of the method:
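Transient MRTU transfection, HepG2, 24 h compound exposure. Total RNA → oligo(dT) RT → PCR → 6-FAM primer extension → HpaI cut → CE. Bidirectional fit vs DMSO.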

Assay [19] is described as follows: ATG_GLI_CIS: Attagene CIS-FACTORIAL HepG2 Assay for human Zinc Finger Protein GLI1 (AID 2282945). To be noted: HepG2, Attagene cis-factorial reporter mRNA, GLI element; actives raise or lower the signal. The gist of the method: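 Transiently transfected HepG2 cells report endogenous transcription factor activity via cis-element-driven reporter units. After 24 h compound exposure, reporter mRNA was measured by RT-PCR with capillary electrophoresis; bidirectional fitting against DMSO baseline.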

Assay [20] is described as follows: ATG_ERE_CIS: Attagene CIS-FACTORIAL HepG2 Assay for Estrogen Response Element (ERE) (AID 2282940). The note with it: HepG2 ERE cis-reporter, Attagene RNA transcript; actives raise or lower the signal. The method in brief:
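Transient MRTU transfection of human HepG2; cis-element promoters; 24 h dosing; total RNA → RT (oligo dT) → PCR → 6-FAM primer extension → HpaI digest → CE fluorescence. Bidirectional fit, DMSO baseline.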

Each structure is given as a SMILES string. Active and inactive are the calls of the source. The calls were made as follows: active = hit-call score of the fitted dose curve at least 0.9, where 1 is the maximum; inactive = score below 0.9.

Sequence of Transcription factor E2F1 (Homo sapiens) (Q01094 whole entry, looked up): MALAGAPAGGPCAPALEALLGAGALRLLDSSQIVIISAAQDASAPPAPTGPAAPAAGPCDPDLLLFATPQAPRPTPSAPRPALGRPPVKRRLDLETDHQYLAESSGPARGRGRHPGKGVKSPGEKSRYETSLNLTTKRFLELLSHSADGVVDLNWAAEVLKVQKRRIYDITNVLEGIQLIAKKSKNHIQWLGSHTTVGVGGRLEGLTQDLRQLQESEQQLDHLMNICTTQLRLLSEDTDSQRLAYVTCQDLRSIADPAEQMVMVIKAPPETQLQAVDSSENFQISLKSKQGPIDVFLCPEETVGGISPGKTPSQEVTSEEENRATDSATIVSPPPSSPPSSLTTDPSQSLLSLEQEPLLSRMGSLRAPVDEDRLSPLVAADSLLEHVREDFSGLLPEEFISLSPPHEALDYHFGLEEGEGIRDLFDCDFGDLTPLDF
Sequence of Aryl hydrocarbon receptor (Homo sapiens) (P35869 whole entry, looked up): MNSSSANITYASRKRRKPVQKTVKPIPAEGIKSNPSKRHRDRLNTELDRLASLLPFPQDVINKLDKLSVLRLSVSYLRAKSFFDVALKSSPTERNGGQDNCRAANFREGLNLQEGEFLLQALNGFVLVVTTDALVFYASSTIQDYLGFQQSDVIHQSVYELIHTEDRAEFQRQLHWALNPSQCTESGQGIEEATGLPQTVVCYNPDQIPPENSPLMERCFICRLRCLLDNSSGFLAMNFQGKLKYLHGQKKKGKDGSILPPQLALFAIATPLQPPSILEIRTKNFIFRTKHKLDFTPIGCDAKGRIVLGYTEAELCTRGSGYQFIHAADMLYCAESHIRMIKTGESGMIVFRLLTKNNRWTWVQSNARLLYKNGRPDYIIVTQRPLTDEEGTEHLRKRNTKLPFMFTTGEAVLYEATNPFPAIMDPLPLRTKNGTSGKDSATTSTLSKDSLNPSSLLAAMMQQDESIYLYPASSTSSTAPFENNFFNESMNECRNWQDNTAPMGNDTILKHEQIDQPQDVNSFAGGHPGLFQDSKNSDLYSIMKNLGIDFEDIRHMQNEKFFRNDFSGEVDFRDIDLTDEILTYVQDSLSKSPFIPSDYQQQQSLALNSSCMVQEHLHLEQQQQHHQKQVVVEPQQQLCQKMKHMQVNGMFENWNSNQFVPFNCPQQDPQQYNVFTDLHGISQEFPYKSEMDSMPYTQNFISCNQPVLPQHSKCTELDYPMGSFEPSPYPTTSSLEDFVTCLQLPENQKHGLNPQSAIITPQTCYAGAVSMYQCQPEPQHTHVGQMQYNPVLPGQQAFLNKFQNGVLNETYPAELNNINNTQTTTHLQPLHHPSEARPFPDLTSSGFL
Sequence of Hepatocyte nuclear factor 3-beta (Homo sapiens) (Q9Y261 whole entry, looked up): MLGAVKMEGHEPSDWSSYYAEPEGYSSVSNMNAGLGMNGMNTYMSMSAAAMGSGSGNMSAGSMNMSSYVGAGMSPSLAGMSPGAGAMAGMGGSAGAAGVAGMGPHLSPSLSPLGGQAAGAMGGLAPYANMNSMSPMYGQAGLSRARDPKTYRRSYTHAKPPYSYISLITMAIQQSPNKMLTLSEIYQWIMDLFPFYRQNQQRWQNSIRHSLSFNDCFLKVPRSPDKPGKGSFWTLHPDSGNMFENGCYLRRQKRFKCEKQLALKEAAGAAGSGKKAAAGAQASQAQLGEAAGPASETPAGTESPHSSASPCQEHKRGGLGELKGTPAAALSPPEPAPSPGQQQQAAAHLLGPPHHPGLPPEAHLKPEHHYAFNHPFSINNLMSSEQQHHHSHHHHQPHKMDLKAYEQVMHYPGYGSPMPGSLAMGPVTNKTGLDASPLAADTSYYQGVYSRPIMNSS

As for `CCCCCNCCCCC`, the molecule was called inactive in [1], in assay [2], in assay [3], in assay [4], in [5] and in assay [6]. Further, the call in [7], in assay [8], in assay [9], in [10], in assay [11] and in assay [12] was inactive. In addition, the result in [13], in [14], in [15], in [16], in assay [17] and in [18] was inactive. Besides, in [19], the molecule was classed as inactive.

As to `CC(CN1c2ccccc2Sc2ccccc21)N(C)C` (stereo unspecified), the call in [1], in [2], in [3], in assay [5], in assay [6] and in assay [8] was inactive. For the same molecule, the outcome in [9], in assay [15], in assay [16], in assay [17], in assay [18] and in assay [19] was inactive. In addition, the AC50 in [4] was 33.4 µM (active); in [7], 40.6 µM (active); in assay [10] it was 33.4 µM (active); in assay [11], 55.5 µM (active); in assay [13], 25.2 µM (active).

As for `CCCCCCCCCCN`, the outcome in assay [1], in assay [2], in assay [3], in [4], in assay [5] and in assay [6] was inactive. Besides, the outcome in assay [7], in [8], in assay [9], in assay [12], in assay [13] and in [14] was inactive. For the same molecule, the call in assay [15], in assay [16], in assay [17], in assay [18] and in [19] was inactive.

Turning to `Nc1cc(Cl)c(O)c(Cl)c1`, the molecule was called inactive in [1], in [2], in assay [4], in [5], in assay [6] and in assay [7]. Moreover, the molecule was classed as inactive in [8], in [10], in assay [11], in assay [12], in assay [14] and in assay [20]. Further, the molecule was called inactive in assay [15], in assay [16] and in assay [18]. For the same molecule, the AC50 is 186 µM (active) in assay [3], 136 µM (active) in [13] and 135 µM (active) in [17].

These data come from PubChem BioAssay (EPA / NIEHS).
